# Screening data deposited in PubChem BioAssay by National Center for Advancing Translational Sciences (NCATS).
# Rab9 prom act: activators of Rab9 promoter; Huh7 Rab9 promoter-luciferase reporter, luminescence, 24 h; 2.8% of 320,000 active; Potency, µM (highest dose often 9.22 µM), without a hit: top-dose activation, negative = inhibition, most hits filed as activators; AID 485297; also: % of control where 0% means no effect; nearly all actives have a fitted effect of over 60% in size
#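 Promoter activation is measured as luciferase luminescence in Huh7 cells stably transfected with a Rab9 promoter–luciferase construct, following 24 h compound exposure at 37 °C and 10 min reagent incubation at ambient temperature.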
# FLuc modulator: inhibits or activates purified firefly luciferase, miR-21 counter-screen | P08659 | purified FLuc, Km substrates, luminescence inhibition | Potency, µM (highest dose often 57.5 µM), for the others: at the top dose activity change, negative = inhibition, most hits filed as inhibitors | 6.9% of 360,000 active | AID 588342;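 also: plate controls were vehicle for no effect and reference inhibitor for full effect; nearly all actives have a fitted effect of over 55% in size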
# Target sequence (P08659 whole entry, looked up): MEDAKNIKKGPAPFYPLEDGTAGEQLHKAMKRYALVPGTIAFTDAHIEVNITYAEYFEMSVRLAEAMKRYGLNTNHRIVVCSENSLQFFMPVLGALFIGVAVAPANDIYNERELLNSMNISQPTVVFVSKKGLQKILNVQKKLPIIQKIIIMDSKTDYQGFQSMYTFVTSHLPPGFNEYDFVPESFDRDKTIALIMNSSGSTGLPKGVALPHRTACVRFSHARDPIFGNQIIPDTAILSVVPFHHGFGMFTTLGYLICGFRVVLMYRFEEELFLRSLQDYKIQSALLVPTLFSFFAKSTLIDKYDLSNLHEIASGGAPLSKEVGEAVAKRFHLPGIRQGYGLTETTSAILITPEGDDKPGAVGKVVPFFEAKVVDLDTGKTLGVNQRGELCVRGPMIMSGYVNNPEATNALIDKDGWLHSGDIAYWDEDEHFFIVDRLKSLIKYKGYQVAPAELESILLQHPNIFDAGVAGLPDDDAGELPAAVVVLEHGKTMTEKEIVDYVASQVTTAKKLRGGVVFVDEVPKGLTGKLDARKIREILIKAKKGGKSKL
#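 Purified P. pyralis luciferase (10nM final) with 10uM D-luciferin and 10uM ATP (Km levels) in 50mM Tris acetate pH 7.5, 10mM Mg acetate, 0.01% Tween-20, 0.05% BSA; qHTS 6-point titration, ~60 µM downward; luminescence read.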
# ELG1 repair inh: inhibitors of ELG1-dependent DNA repair in HEK293T cells. Potency, µM (top dose mostly 46.1 µM), for inactives: top-dose activity change, negative = inhibition, most hits filed as inhibitors. HEK293T ELG1-luciferase reporter, luminescence, 16 h; DNA damage induced by 5-fluorouridine. 2.3% of 330,000 active; also: % is scaled to controls: 0 for no effect and ±100 for the full control effect; nearly all actives have a fitted effect of over 55% in size
#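 Luminescence from the luciferase reporter, measured 30 min after ONE-Glo reagent at room temperature, was the read-out. Beforehand, 2,000 cells per well were exposed for 16 hr at 37 °C to 5-fluorouridine together with compound or vehicle.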
# SMN2 splice up: enhancers of SMN2 splice variant expression; 2.8% of 210,000 active; Potency, µM (series often up to 46.1 µM), for inactives: at the highest dose activity change, positive = activation, usual class: activators; HEK293 SMN2-luciferase splicing reporter, luminescence, 30-36 h; also: % of control where 0% means no effect; nearly all actives have a fitted effect of over 55% in size
#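 qHTS luciferase splicing reporter: luminescence rises when SMN2 exon 7 is included in transfected HEK293 cells. Compound exposure lasted 30-36 h at 37C, with 4.5 mM final sodium butyrate as control, followed by a ONE-Glo read.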
# NPC1 promoter act: activators of NPC1 promoter | Potency, µM (highest dose often 9.22 µM), inactives show top-dose activation, hits mostly activators | 2.4% of 320,000 active | AID 485313 | Huh7 NPC1 promoter luciferase reporter, 24 h; also: % of control where 0% means no effect; nearly all actives have a fitted effect of over 60% in size
#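 Luminescence read-out of NPC1 promoter-driven luciferase in stably transfected Huh7 cells; compounds delivered in DMSO and left 24 h at 37C, 5% CO2, qHTS titration format.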
# ELG1 genotox: inducers of genotoxicity in HEK293T ELG1-luciferase cells; AID 504466; Potency, µM (top dose mostly 46 µM), for inactives: top-dose activity change, positive = activation, hits mostly activators; HEK293T ELG1-luciferase reporter, luminescence, 16 h; 1.3% of 330,000 active; also: % of control where 0% means no effect; nearly all actives have a fitted effect of over 60% in size
#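 Cells (2,000/well) expressing the ELG1-luciferase fusion are dosed by pin tool and kept 16 hr at 37 °C, 5% CO2. Signal comes from ONE-Glo luciferase reagent after 30 min at room temperature.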
# * = called active by the depositor; ? = inconclusive; nt = no result given; [ ] = dose if it differs, or a comment. A selection: hits, their analogues and other compounds. The true share with any hit is near 9.3%. Calls follow the shape of the dose curve; as a rule, active = well fitted curve in the direction sought with a large enough effect; inconclusive = small, poorly fitted or top-dose-only effect, or another doubt; inactive = no such curve, though single readings can be large; an effect the other way counts as inactive or inconclusive. Potency is read from the fitted curve at half-maximal effect.
SMILES,Rab9 prom act,FLuc modulator,ELG1 repair inh,SMN2 splice up,NPC1 promoter act,ELG1 genotox
Cc1nc(NCc2ccccn2)c2ccccc2n1,-19%,-1%,?,nt,-8%,19%
Cc1cccc(NC(=O)c2ccc(C(=O)c3ccccc3)cc2)n1,?,9.5µM*,?,nt,?,21µM*
Cc1nn(-c2ccccn2)c2c1C(c1c(F)cccc1Cl)C1=C(N2)c2ccccc2C1=O (centres undefined),-1%,0%,15µM*,0%,-6%,-13%
CCOc1ccc2nc(NCCNC(=O)c3cc(OC)c(OC)c(OC)c3)c(C#N)cc2c1,-3%,-1%,13µM*,nt,1%,-6%
CC1C/C(=C\c2ccccc2[N+](=O)[O-])c2nc3ccccc3c(C(=O)O)c2C1 (centres undefined),1%,-4%,29%,nt,-2%,16%
COc1ccc(Br)cc1/C=C/C(=O)Nc1ccc2ccccc2c1,-5%,-5%,-9%,-4%,-1%,0%
O=C(Nc1cccc(Br)c1)c1ccc(Cl)c(S(=O)(=O)N2CCOCC2)c1,-31%,-17%,16µM*,-57%,-20%,-24%
Cc1ccc(-n2nc(C)c3c(C(=O)NCCc4ccccc4)cc(C)nc32)cc1,nt,48%,nt,nt,nt,nt
Cc1ccc(OCC(=O)N(Cc2ccco2)Cc2ccc(C)o2)cc1,nt,-13%,nt,-10%,nt,nt
COc1ccc(OC)c(/C=C/C(=O)c2ccc(Cl)cc2)c1,-5%,11µM*,-3%,-32%,-2%,1%
O=C(Nc1sc2c(c1C(=O)O)CCCCC2)c1cccnc1,28%,17µM*,19%,nt,25%,6%
COc1ccc(-c2cn3cc(C)ccc3n2)cc1Br,1.3µM*,0.48µM*,?,2.2µM*,0.89µM*,?
Cc1ccc(-c2csc3nc(SCC(N)=O)n(Cc4ccccc4)c(=O)c23)cc1,3%,-1%,23µM*,-1%,-4%,-7%
O=C(c1ccc2c(c1)N(Cc1cccc(Cl)c1)C(=O)c1ccccc1S2(=O)=O)N1CCN(c2cccc(C(F)(F)F)c2)CC1,nt,0%,nt,nt,nt,nt
CC(C)Oc1ccc(C(=O)NC(=S)Nc2ccc(Cl)c(C(=O)O)c2)cc1,?,17µM*,?,nt,?,?
COc1ccc(N=Cc2ccc(-c3ccccc3)o2)cc1,-12%,3µM*,-11%,nt,-3%,12%
CCc1cc2c(=O)c(-c3cscn3)coc2cc1OC,2µM*,1.7µM*,?,13µM*,3.5µM*,?
Cc1[nH]c2ccccc2c1/C=C/c1nc2ccccc2c(=O)[nH]1,1.4µM*,2.4µM*,?,nt,3.2µM*,7.3µM*
Cc1ccc(-c2nc3s/c(=C\c4ccco4)c(=O)n3n2)cc1,4%,0.76µM*,?,0%,-4%,-1%
COc1ccc(-c2nnc(SCC(=O)Nc3ccc(C)c(C)c3)s2)cc1,nt,-12%,nt,nt,nt,nt
O=C(NCCn1cc(SCc2ccccc2)c2ccccc21)c1ccccc1F,-2%,?,13µM*,-48%,1%,-1%
O=C(O)CCC(=O)Nc1ccc(-c2nnc(-c3ccco3)o2)cc1,-9%,?,25%,1%,2%,3%
CCOC(=O)c1csc(COc2ccccc2Cl)n1,?,?,?,nt,?,16%
O=C(NC(=Nc1nc2ccccc2o1)NC(=O)c1ccccc1)c1ccccc1,?,-10%,?,?,26%,?
Cc1cc(C)cc(NC2=CC(c3cccc(F)c3)N(c3cc(C)cc(C)c3)C2=O)c1 (centres undefined),nt,6%,nt,2%,nt,nt
SMILES,Rab9 prom act,FLuc modulator,ELG1 repair inh,SMN2 splice up,NPC1 promoter act,ELG1 genotox
O=C(c1ccc([N+](=O)[O-])o1)N1CCOCC1,0%,4%,-13%,-7%,-2%,2%
CCCCCn1c(=N)n(CC(O)COc2cccc(C)c2)c2ccccc21 (centres undefined),nt,5%,nt,-34%,nt,nt
COCCn1c(Br)nc2c1c(=O)n(C)c(=O)n2C,9%,3%,6%,nt,-2%,1%
c1ccc2c(c1)Nc1nccnc1S2,20%,24µM*,24%,?,10%,?
CC(C)(C)c1ccc(OC(=O)c2ccccc2)cc1,-3%,2.4µM*,?,nt,-13%,9%
COC(=O)C1C(=O)c2c([nH]c(C(=O)OC3CCCC3C)c2C)CC1C (centres undefined),1.4µM*,2.4µM*,?,11µM*,1.6µM*,4.6µM*
Cc1ccc(-n2c(=O)c3sccc3n(Cc3cc(=O)n4ccccc4n3)c2=O)cc1F,-1%,0%,11%,5%,-2%,4%
C#CCOCCOCCOCCNc1nc(N2CCN(C(=O)CCCCCCCCCCNC(=O)[C@H](CCCCN)n3cc(CCO)nn3)CC2)nc(N2CCN(C(=O)CCCCCCCCCCNC(=O)[C@H](CCCCN)n3cc(C[C@@H](C)CC)nn3)CC2)n1,3%,3%,?,nt,-1%,2%
COc1ccc(NC(=O)c2oc3ccccc3c2NC(=O)c2ccc3c(c2)OCO3)cc1,16%,9.5µM*,9.2µM*,23%,12%,1%
CC(=O)Nc1ccc(/C=C/c2noc(-c3ccccc3O)n2)cc1,?,?,?,-8%,?,14%
CC(=O)Nc1ccc2c(c1)C(=O)N(c1cccc3ccccc13)C2=O,4%,-2%,1%,nt,-5%,0%
Cc1nc(NCC2CCCO2)c2nnn(Cc3ccccc3)c2n1 (centres undefined),2%,1%,-21%,-13%,9%,1%
c1ccc(-c2nnc3sc(-c4ccncc4)nn23)cc1,-6%,-3%,3%,4.5µM*,-1%,-7%
COc1ccc(NC(=S)NC(=O)/C=C/c2ccccc2)cc1,11%,7%,2%,nt,1%,0%
O=C(COc1ccccc1)Nc1ccc(C(=O)OCc2cc(=O)n3nc(C4CC4)sc3n2)cc1,nt,0%,nt,nt,nt,nt
O=C(NCCS(=O)(=O)N1CCN(c2ccccc2)CC1)c1cccc(F)c1,1%,0%,-11%,nt,-4%,9%
Cc1ccc(NS(=O)(=O)c2ccc(Cl)c(C(=O)Nc3ccccc3-c3nc4ccccc4[nH]3)c2)cc1C,-7%,-11%,9.2µM*,-73%,-4%,-9%
COc1ccc(C2c3ccc(O)cc3Oc3ncn4nc(-c5ccccn5)nc4c32)cc1OC (centres undefined),2%,3%,21µM*,nt,-1%,1%
Cc1cccnc1NC(=S)NC(=O)/C=C/c1ccco1,?,?,?,13%,3%,?
Cc1ccc(/C(N)=N/OC(=O)c2ccc3c(c2)OCO3)cc1,2.8µM*,2.1µM*,?,13µM*,3.2µM*,?
CCCOC1CCCN(C(=O)c2cc(COc3ccc(-n4cncn4)cc3)on2)C1 (centres undefined),3%,-14%,?,nt,15%,0%
CC(C)n1cc(NC(=O)c2cc(-c3ccccc3)on2)cn1,-9%,15µM*,?,6%,-16%,18µM*
